Experimental data as given in PubChem BioAssay AID1445 (SRMLSC, 2008).
The campaign covered roughly 220,000 compounds. About 910 (0.41%) were called active.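 The calls were made as follows: active = primary inhibition above the hit cutoff, then over 50% inhibition at one or more dose response concentrations (cut at about 23% in these data, passing the limit was not always enough); inconclusive = conflicting primary data, or primary hits not chosen for dose response; inactive = low primary inhibition, or under 50% at every dose.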 The sample as a whole holds a higher share of actives than the screen did. Results with a measured potency or affinity are listed apart.

molecular target: Aminopeptidase N (Plasmodium falciparum (isolate 3D7)) (UniProt O96935); assay: P. falciparum M1AAP inhibitors, biochemical, fluorogenic H-Leu-NHMec substrate, 1536-well (AID 1445); settings: recombinant M1AAP, H-Leu-NHMec fluorogenic kinetic assay; at 30 µM, active compounds read high unless noted;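 also: plate controls were DMSO full reaction for no effect and no enzyme background for full effect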
Sequence (O96935 whole entry, looked up): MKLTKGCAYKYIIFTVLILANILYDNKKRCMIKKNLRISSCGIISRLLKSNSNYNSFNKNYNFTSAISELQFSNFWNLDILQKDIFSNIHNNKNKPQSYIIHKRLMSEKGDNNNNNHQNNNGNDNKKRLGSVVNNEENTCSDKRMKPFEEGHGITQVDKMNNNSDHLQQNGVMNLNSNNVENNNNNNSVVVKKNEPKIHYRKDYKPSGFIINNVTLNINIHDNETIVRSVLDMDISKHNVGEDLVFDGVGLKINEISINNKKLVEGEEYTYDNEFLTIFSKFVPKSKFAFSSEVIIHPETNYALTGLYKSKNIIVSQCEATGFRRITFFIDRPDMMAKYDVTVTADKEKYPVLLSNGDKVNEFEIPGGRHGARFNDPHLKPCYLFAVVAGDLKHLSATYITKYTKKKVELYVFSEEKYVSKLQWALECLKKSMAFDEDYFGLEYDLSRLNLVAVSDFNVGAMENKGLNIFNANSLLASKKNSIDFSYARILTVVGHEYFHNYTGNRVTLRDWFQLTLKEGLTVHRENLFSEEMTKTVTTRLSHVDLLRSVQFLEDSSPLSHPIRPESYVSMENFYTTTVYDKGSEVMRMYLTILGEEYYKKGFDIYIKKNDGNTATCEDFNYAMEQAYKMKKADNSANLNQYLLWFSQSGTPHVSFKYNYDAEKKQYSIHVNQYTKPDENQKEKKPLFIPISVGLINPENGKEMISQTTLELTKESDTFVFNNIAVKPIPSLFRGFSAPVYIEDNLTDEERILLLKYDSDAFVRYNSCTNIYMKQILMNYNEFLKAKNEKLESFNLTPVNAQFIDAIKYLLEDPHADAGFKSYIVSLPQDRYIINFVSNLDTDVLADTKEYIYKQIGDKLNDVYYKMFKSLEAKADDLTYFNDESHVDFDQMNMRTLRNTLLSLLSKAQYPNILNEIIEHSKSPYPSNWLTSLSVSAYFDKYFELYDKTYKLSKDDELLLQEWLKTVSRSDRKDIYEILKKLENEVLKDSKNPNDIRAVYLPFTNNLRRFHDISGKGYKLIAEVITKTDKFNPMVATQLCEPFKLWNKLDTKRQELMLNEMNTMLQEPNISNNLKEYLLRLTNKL

SMILES | inhibition
NS(=O)(=O)c1ccc(CCNC(=O)CSc2ccc(Cl)cc2)cc1 | 9.38% (inactive)
Cc1ccc2c(c1)c1nnc(SCC(=O)N3CCN(c4ccc(F)cc4)CC3)nc1n2CC(=O)O | 2.3% (inactive)
CCC1=NN2C(=N)/C(=C\c3ccc(OCc4cc(=O)n5nc(CC)sc5n4)c(OC)c3)C(=O)N=C2S1 | 32.8% (inactive)
Cc1ccc(C)c(CN2CCCN(C(=O)Cn3ncc4c3-c3ccccc3OC4)C2)c1 | 3.24% (inactive)
O=S(=O)(Nc1nccs1)c1cc(Cl)ccc1Cl | 25.8% (active)
CSc1nc(-c2ccccc2)c(C#N)c(=O)[nH]1 | 2.21% (inactive)
Cc1ccc(S(=O)(=O)c2nc(NN(C)C)sc2Cl)cc1 | 2.25% (inactive)
Cc1ccc(S(=O)(=O)N2CCCC2C(=O)Nc2ccc(O)cc2)cc1 (stereo unspecified) | 7.62% (inactive)
O=C(O)c1cccc(CN2C(=O)S/C(=C/c3cccc([N+](=O)[O-])c3)C2=O)c1 | 3.75% (inactive)
COc1ccc(NC(=O)C2CCCN(S(=O)(=O)c3ccc4c(c3)oc(=O)n4C)C2)cc1OC (stereo unspecified) | 3.43% (inactive)
COc1ccc(S(=O)(=O)N2CCC(C(=O)NCCc3ccccc3)CC2)cc1OC | -1.88% (inactive)
Cc1c(CCC(=O)O)c(=O)oc2cc3occ(C(C)(C)C)c3cc12 | 12.5% (inactive)
COCCCNc1ccc([N+](=O)[O-])cc1C(=O)Nc1cccc(C)n1 | 2.01% (inactive)
COc1cccc(NC(=O)C(Sc2nnc(-c3ccncc3)n2-c2ccc(Cl)cc2)c2ccccc2)c1 (stereo unspecified) | -1.95% (inactive)
Cc1cc2oc(=O)cc(CN3CCC(C)CC3)c2cc1Cl | 0.59% (inactive)
CC(C)OC(=O)CSc1ncnc2c1cnn2Cc1ccccc1 | 0.69% (inactive)
Cc1cccc(NC(=O)CSc2nc(-c3ccccc3)c(C#N)c(=O)[nH]2)c1C | 14.7% (inactive)
O=C1N(c2ccccc2)C[C@@H]2C[C@@H](c3cccs3)N3CCC[C@@]123 | 2.6% (inactive)
COc1ccc(OC)c(/C=C2\SC(=S)N(Cc3cccnc3)C2=O)c1 | -5.9% (inactive)
Cn1c(=O)c2cc(S(=O)(=O)Nc3cc(C(=O)O)cc(C(=O)O)c3)ccc2n(C)c1=O | 2.45% (inactive)
CN1C(=O)S/C(=C\c2ccccc2OCc2ccc(C(=O)O)cc2)C1=O | 18.7% (inactive)
O=C(O)c1ccc(N2C(=O)c3cccc4c(C(=O)O)ccc(c34)C2=O)cc1 | 10.1% (inactive)
COc1ccccc1N1CCN(C(=O)c2ccc3nc[nH]c3c2)CC1 | 4.75% (inactive)
COc1cc(N2CN=c3s/c(=C\c4ccccn4)c(=O)n3C2)cc(OC)c1OC | 5.01% (inactive)

SMILES | inhibition
CCCc1c(O)nc(SCCN(CC)CC)n(C(=O)c2ccccc2)c1=O | 6.49% (inactive)
COc1ccc(C(=O)N2CCCC(CCC(=O)NCc3ccc(F)c(F)c3)C2)cc1F (stereo unspecified) | 3.11% (inactive)
O=C(/C=C/c1ccc(S(=O)(=O)N2CCOCC2)cc1)NCc1ccc(Cl)cc1 | -0.73% (inactive)
O=C(N/N=C/c1cccc(O)c1)c1ccc(NC(=O)c2cccc([N+](=O)[O-])c2)cc1 | 3.44% (inactive)
O=C(C1CCCCC1)N1CCCn2c1nc1ccccc12 | 26.8% (active)
COc1cccc(/C=C2\SC(=S)N(C(C(=O)O)c3ccccc3)C2=O)c1OC (stereo unspecified) | 18.2% (inactive)
COc1ccccc1C1CC(c2c(-c3ccccc3)c3cc(Cl)ccc3[nH]c2=O)=NN1S(C)(=O)=O (stereo unspecified) | 33.3% (inactive)
CC1CC(=O)Nc2ccccc2N1S(=O)(=O)c1ccc(Br)cc1 (stereo unspecified) | -1.92% (inactive)
CCOc1ccccc1N(C(=O)Nc1ccc(Cl)cc1)C1=NCCS1 | -3.04% (inactive)
Nc1nnc(CC(=O)N/N=C/c2cccc([N+](=O)[O-])c2)s1 | -3.46% (inactive)
Cc1cc2oc(=O)cc(CN3CCOCC3)c2cc1C | 11.2% (inactive)
O=C(CSc1nnc(-c2ccncc2)n1C1CCCCC1)Nc1ccccc1 | 0.45% (inactive)
COC(=O)CNC(=O)C(C)NC(=O)OCc1ccccc1 (stereo unspecified) | 3.83% (inactive)
O=C(CSc1nccn1-c1cccc(Cl)c1)Nc1ccc2c(c1)OCCO2 | 24.5% (active)
N=C1/C(=C\c2coc3ccccc3c2=O)C(=O)N=C2SC=CN12 | 52.2% (inactive)
CCOC(=O)CC1C(=O)NCCN1C(=O)c1cc2c(=O)n3ccccc3nc2s1 (stereo unspecified) | -1.82% (inactive)
CCNS(=O)(=O)c1ccc(NC(=O)CC(C)c2ccccc2)cc1 (stereo unspecified) | 1.21% (inactive)
Cc1ccc(-c2ccc(=O)n(CC(=O)Nc3cccc(C(=O)N4CCN(C)CC4)c3)n2)cc1 | 6.7% (inactive)
O=C(N1CCOCC1)N1CCC(NC(=O)C23CC4CC(CC(C4)C2)C3)CC1 | -1.68% (inactive)
CC(C(=O)N1CCN(C)CC1)N1C(=O)c2ccccc2C1=O (stereo unspecified) | 7.24% (inactive)
COc1cc(CNC(C)(C)C)cc(Br)c1OCc1cccs1 | 6.22% (inactive)
Cc1ccc(S(=O)(=O)Oc2ccccc2/C=N/NC(=O)c2nn(C)cc2[N+](=O)[O-])cc1 | 9.1% (inactive)
O=C(O)CC1=C(Nc2ccccc2)C(=O)N(c2ccccc2)C1c1ccc(F)cc1 (stereo unspecified) | -3.54% (inactive)
CCn1c(CC(=O)Nc2cccc(Cl)c2Cl)nnc1SCCOc1ccc(OC)cc1 | 13.4% (inactive)

SMILES | inhibition
O=[N+]([O-])c1ccc(-c2ccc(/C=N/c3c(-c4ccco4)nc4ccccn34)o2)c(Cl)c1 | 8.98% (inactive)
Cc1c(N2C(=O)/C(=C/c3ccccc3)SC2=S)c(=O)n(-c2ccccc2)n1C | 13.6% (inactive)
CC(=O)/C(N=Nc1ccc(C(=O)O)cc1)=C(\C)O | 7.52% (inactive)
O=[N+]([O-])c1cc2oc3c(c2c(C=NCc2ccccc2)c1O)CCCC3 | -0.25% (inactive)
O=C(O)c1ccc(CNC(=O)c2ccccc2NC(=O)c2ccc([N+](=O)[O-])cc2)cc1 | 1.28% (inactive)
COc1cccc(CNc2cnc3ccccc3c2)c1O | 2.44% (inactive)
O=C1Nc2ccccc2N(O)N1c1ccc(S(=O)(=O)Nc2ccccn2)cc1 | 5.82% (inactive)
O=C(NN1CCOCC1)c1sc2cccc(F)c2c1Cl | 4.71% (inactive)
Cc1cc(NC(=O)c2cncc(Br)c2)n(-c2ccccn2)n1 | 1.7% (inactive)
Nc1ccc(Nc2nc(-c3cc4ccccc4oc3=O)cs2)cc1 | 6.86% (inactive)
CCOC(=O)CCCCC(=O)c1[nH]c(=O)[nH]c1CSc1nc(-c2ccccc2)c(C#N)c(=O)[nH]1 | 23.6% (active)
Cc1nc(SCC(=O)N2c3ccccc3Sc3ccccc32)n[nH]1 | 4.61% (inactive)
Nc1c(C(=O)N2CCCCC2)sc(=S)n1-c1ccccc1 | 0.35% (inactive)
CN(C(=O)c1cc2n(n1)C(C(F)(F)F)CC(c1ccco1)N2)c1ccccc1 (stereo unspecified) | 2.19% (inactive)
CCOC(=O)CSCc1nc(-c2ccc(Cl)cc2)oc1C | -0.93% (inactive)
O=C(NCc1ccco1)c1ccc(Br)c(S(=O)(=O)N2CCCCC2)c1 | 3.95% (inactive)
CCOC(=O)COc1ccccc1/C=C\[N+](=O)[O-] | 11.9% (inactive)
C/C(CC(=O)Nc1ccccc1)=N\NC(=O)COc1ccc(C)cc1Br | 2.81% (inactive)
CO/N=C/C(=N\Nc1ccc(OC)cc1)C(=O)c1ccc(OC)cc1 | 12% (inactive)
COc1cnn(Cc2ccccc2)c(=O)c1SCc1ccccc1 | 2.35% (inactive)
N#Cc1cc2c(nc1SCc1ccccc1)CCCCC2 | 5.06% (inactive)
COCCCN(C(=O)c1cc2c(s1)CCC2)c1c(N)n(Cc2ccccc2)c(=O)[nH]c1=O | -2.38% (inactive)
CCOc1ccc(-c2cn(-c3cccc(SC)c3)c(=O)[nH]2)cc1 | 7.5% (inactive)
CCOC(=O)CC1C(=O)NCCN1S(=O)(=O)c1ccc(OC)cc1 (stereo unspecified) | -8.28% (inactive)

SMILES | inhibition
O=C(NCc1ccccc1Cl)C1CCCN(S(=O)(=O)c2cnc[nH]2)C1 (stereo unspecified) | 4.7% (inactive)
Cc1onc(-c2c(F)cccc2Cl)c1C(=O)Nc1ccc(S(=O)(=O)Nc2ncccn2)cc1 | 13.8% (inactive)
CCn1c(C)cc(/C=C2\SC(=O)N(CC(=O)Nc3ccc(C)c(C)c3)C2=O)c1C | 2.14% (inactive)
O=C(CN1CCOCC1)Nc1c(-c2ccccc2)c2cc(Br)ccc2[nH]c1=O | 28.2% (active)
O=C(CSc1nc2ccccc2nc1SCC(=O)N1CCOCC1)N1CCOCC1 | 6.36% (inactive)
COC(=O)c1c(C)oc(C)c1S(=O)(=O)N1CCCCC1 | 0.96% (inactive)
O=C(N/N=C/c1ccc(O)c(O)c1)C1c2ccccc2Oc2ccccc21 | 25.6% (active)
Cc1ccccc1OCC(=O)Nc1ccc2oc(=O)ccc2c1 | 16.6% (inactive)
O=C(Cn1nnc(-c2ccccc2)n1)N/N=C/c1cccc([N+](=O)[O-])c1O | 7.92% (inactive)
COC(=O)COc1ccc(=O)n(-c2ccccc2)n1 | 2.11% (inactive)
COc1cccc(C(C(=O)NC2CCCC2)N(C(=O)c2ccco2)C2CC2)c1OC (stereo unspecified) | 11% (inactive)
C=CCOC(=O)C(=O)/C=C/c1csc2ccccc12 | 1.93% (inactive)
O=C(Nn1c(C2CCCCC2)nc2ccccc2c1=O)c1ccc([N+](=O)[O-])cc1 | 2.98% (inactive)
N=C1/C(=C\c2ccc(-c3cc(Cl)cc(Cl)c3)o2)C(=O)N=C2SC=C(c3ccccc3)N12 | -3.79% (inactive)
CCOc1ccc(S(=O)(=O)Nc2cc(OC)ccc2OC)cc1 | 4.04% (inactive)
Cc1cccc(OCC(=O)N2CCN(C(=O)CCC3CCCC3)CC2)c1 | 22.4% (inactive)
NC(=O)CC(NC(=O)Cc1ccc(Br)cc1)c1ccc(N2CCN(c3ccccc3)CC2)c([N+](=O)[O-])c1 (stereo unspecified) | 7.14% (inactive)
COc1ccc(Cl)cc1NC(=S)N1CCN(S(C)(=O)=O)CC1 | 5.32% (inactive)
O=C(CNC(=S)N(CCCN1CCOCC1)Cc1cccs1)NC1CCCC1 | 5.27% (inactive)
O=C(CNC(=S)N(Cc1ccccc1)Cc1cccnc1)NCCc1ccccc1 | -4.94% (inactive)
CCn1c(CCNC(=O)c2ccc(Cl)c(Cl)c2)nnc1SCCOc1ccc(OC)cc1 | 1.21% (inactive)
CCn1c(C(=O)N2CCC(C(=O)NCc3cccs3)CC2)cc2sccc21 | 18.2% (inactive)
CCOC(=O)Cn1nc(C)c(NC(=O)COc2ccccc2[N+](=O)[O-])c1C | 0.47% (inactive)
O=C1CCn2nc(-c3ccc(Cl)cc3)cc2N1 | 0.78% (inactive)
